# Experimental data: PubChem BioAssay (EPA / NIEHS)
# Inconclusive results are not listed. A structure can be active in one record and inactive in another. Active and inactive are the calls of the source. Rule for the calls, unless noted: active = hit-call score of the fitted dose curve at least 0.9, where 1 is the maximum; inactive = score below 0.9.
# Assays:
# [1] = biological target: human RAR-related Orphan Receptor gamma (RORg), RORC (gene 6097) (UniProt P51449); experiment: ATG_RORg_TRANS: Attagene TRANS-FACTORIAL HepG2 Assay for human RAR-related Orphan Receptor gamma (RORg) (AID 2283011; active = hit-call score of the fitted dose curve at least 0.9, where 1 is the maximum)
# Summary of the method: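 Transient MRTU transfection of HepG2 (TRANS format, exogenous NR-Gal4 chimera). 24 h dosing. Total RNA → oligo(dT) RT → PCR → 6-FAM labelling → HpaI cut → CE. Gain vs DMSO.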
# [2] = biological target: Retinoic acid receptor RXR-alpha (Homo sapiens) (UniProt P19793); experiment: ATG_RXRa_TRANS: Attagene TRANS-FACTORIAL HepG2 Assay for human Retinoid X Receptor alpha (RXRa) (AID 2283012; active = hit-call score of the fitted dose curve at least 0.9, where 1 is the maximum)
# Summary of the method: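 Transient transfection of human HepG2 with multiple GAL4-UAS reporter constructs; 24 h compound exposure; total RNA isolated, reverse-transcribed, PCR-amplified, 6-FAM labelled, HpaI-cut, resolved by capillary electrophoresis. Positive-direction fit versus DMSO.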
# [3] = biological target: human Retinoid X Receptor beta (RXRb), RXRB (gene 6257) (UniProt P28702); experiment: ATG_RXRb_TRANS: Attagene TRANS-FACTORIAL HepG2 Assay for human Retinoid X Receptor beta (RXRb) (AID 2283013; active = hit-call score of the fitted dose curve at least 0.9, where 1 is the maximum)
# Summary of the method: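 Transfect HepG2 with GAL4-UAS multi-reporter constructs (chimeric NR-Gal4, TRANS format); dose compound 24 h; isolate RNA, RT-PCR, FAM primer extension, HpaI digest; quantify by capillary electrophoresis; positive direction vs DMSO.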
# [4] = biological target: human Thyroid Receptor alpha (THRa1), THRA (gene 7067) (UniProt P10827); experiment: ATG_THRa1_TRANS: Attagene TRANS-FACTORIAL HepG2 Assay for human Thyroid Receptor alpha (THRa1) (AID 2283014; active = hit-call score of the fitted dose curve at least 0.9, where 1 is the maximum)
# Summary of the method: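 Transient HepG2 transfection, NR-Gal4 chimera driving GAL4-UAS reporters; 24 h compound exposure; total RNA, oligo(dT) RT, PCR, fluorescent primer extension, capillary electrophoresis. Upward direction vs DMSO control.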
# [5] = read-out: E-selectin (Homo sapiens) (UniProt P16581); experiment: BSK_3C_Eselectin: BioMAP Diversity Plus: 3C Assay for Eselectin Biomarker Activity (AID 2283015); settings: primary human endothelial cells (HUVEC); actives raise or lower the signal;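 note: cell surface E-selectin protein quantified by ELISA 24 h after dosing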
# Summary of the method: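 HUVEC, 3C stimulation; compound exposure 24 h; E-selectin by ELISA; gain- or loss-of-signal fitted bidirectionally vs DMSO baseline.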
# [6] = read-out: Interleukin-1 alpha (IL1a), IL1A (gene 3552); experiment: BSK_BE3C_IL1a: BioMAP Diversity Plus: BE3C Assay for Interleukin-1 alpha (IL1a) Biomarker Activity (AID 2283016); settings: primary human bronchial epithelial cells; actives raise or lower the signal
# Summary of the method: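 BE3C primary human bronchial epithelium; cpd 24 h; IL-1a by ELISA; bidirectional fit vs DMSO; parallel SRB (0.1% SRB, 10% TCA fix, 560 nm) for cytotoxicity.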
# [7] = read-out: Monocyte Chemoattractant Protein-1 (MCP1), CCL2 (gene 6347); experiment: BSK_4H_MCP1: BioMAP Diversity Plus: 4H Assay for Monocyte Chemoattractant Protein-1 (MCP1) Biomarker Activity (AID 2283018); settings: primary human endothelial cells (HUVEC); actives raise or lower the signal
# Summary of the method: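 ELISA read-out of MCP-1 from human vascular endothelial primary cells taken at 24 hours after compound exposure. Activity was fitted in both directions relative to DMSO, which served as negative control.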
# [8] = read-out: Human Leukocyte Antigen - DR isotype (HLADR), HLA-DRA (gene 3122); experiment: BSK_3C_HLADR: BioMAP Diversity Plus: 3C Assay for Human Leukocyte Antigen - DR isotype (HLADR) Biomarker Activity (AID 2283019); settings: primary human endothelial cells (HUVEC); actives raise or lower the signal;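 note: ELISA of cell-surface HLA-DR on HUVEC 24 h after dosing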
# Summary of the method: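 HUVEC, 3C stimulation, 24 h post-dose; HLA-DR by ELISA; bidirectional curve fit vs DMSO baseline; gain or loss of signal scored.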
# [9] = read-out: Interleukin-8 (IL8), CXCL8 (gene 3576); experiment: BSK_3C_IL8: BioMAP Diversity Plus: 3C Assay for Interleukin-8 (IL8) Biomarker Activity (AID 2283020); settings: primary human endothelial cells (HUVEC); actives raise or lower the signal
# Summary of the method: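 ELISA read-out of IL-8 from human umbilical vein endothelium, measured 24 h after chemical dosing. Activity is expressed relative to DMSO negative control, with both increases and decreases fitted.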
# [10] = biological target: human Vitamin D Receptor (VDR), VDR (gene 7421) (UniProt P11473); experiment: ATG_VDR_TRANS: Attagene TRANS-FACTORIAL HepG2 Assay for human Vitamin D Receptor (VDR) (AID 2283022; active = hit-call score of the fitted dose curve at least 0.9, where 1 is the maximum)
# Summary of the method: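 RT-PCR/capillary electrophoresis read-out of reporter mRNA induction in transiently transfected HepG2; 24 h dosing; chimeric NR-Gal4 (TRANS format); gain-of-signal fit against DMSO baseline.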
# [11] = BSK_3C_SRB: Viability Assessment in the BioMAP Diversity Plus: 3C Assay (AID 2283023); settings: primary human endothelial cells (HUVEC);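 note: fitted both ways against DMSO so a hit may be signal rise or drop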
# Summary of the method: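 HUVEC, 24 h post-dose; 10% TCA fix, 0.1% SRB stain, A560 nm. Bidirectional curve fit vs DMSO negative control.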
# [12] = BSK_3C_Vis: BioMAP Diversity Plus: 3C Assay for Morphology Visualization (AID 2283025); settings: primary human endothelial cells (HUVEC);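 note: fitted both ways so gain or loss versus DMSO counts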
# Summary of the method: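 Chemicals were added to primary human umbilical vein endothelium, cells were incubated 24 h, and morphology was then visualized by light microscopy. Gain or loss of signal was fitted bidirectionally relative to DMSO.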
# [13] = read-out: Pselectin, SELP (gene 6403); experiment: BSK_4H_Pselectin: BioMAP Diversity Plus: 4H Assay for Pselectin Biomarker Activity (AID 2283026); settings: primary human endothelial cells (HUVEC); actives raise or lower the signal
# Summary of the method: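 ELISA read-out of P-selectin on human umbilical vein endothelium after 24 h of dosing. Values derive from bidirectional fitting relative to DMSO. Parallel SRB protein staining flagged overt cytotoxicity.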
# [14] = BSK_4H_SRB: Viability Assessment in the BioMAP Diversity Plus: 4H Assay (AID 2283027); settings: primary human endothelial cells (HUVEC);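 note: cells exposed to compound for 24 h before staining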
# Summary of the method: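 Human umbilical vein endothelial cells were dosed with chemical and, after 24 h, fixed with 10% TCA, stained with 0.1% sulforhodamine B, and read at 560 nm to give total protein as a cytotoxicity measure. Bidirectional fitting relative to DMSO control.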
# [15] = BSK_BE3C_SRB: Viability Assessment in the BioMAP Diversity Plus: BE3C Assay (AID 2283028); settings: primary human bronchial epithelial cells
# Summary of the method: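 Primary human bronchial epithelium; chemical dosing, 24 h; 10% TCA fix, 0.1% SRB stain, A560; bidirectional fit vs DMSO baseline.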
# [16] = read-out: Thrombomodulin, THBD (gene 7056); experiment: BSK_3C_Thrombomodulin: BioMAP Diversity Plus: 3C Assay for Thrombomodulin Biomarker Activity (AID 2283029); settings: primary human endothelial cells (HUVEC); actives raise or lower the signal
# Summary of the method: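 Read-out is ELISA of thrombomodulin on human umbilical vein endothelium 24 h after chemical dosing. Gain or loss of signal is scored relative to DMSO. Overt cytotoxicity is checked in parallel cultures by sulforhodamine B staining.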
# [17] = read-out: Urokinase-type plasminogen activator receptor (uPAR), PLAUR (gene 5329); experiment: BSK_4H_uPAR: BioMAP Diversity Plus: 4H Assay for Urokinase-type plasminogen activator receptor (uPAR) Biomarker Activity (AID 2283030); settings: primary human endothelial cells (HUVEC); actives raise or lower the signal
# Summary of the method: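 HUVEC, 24 h post-dose; uPAR by ELISA; bidirectional fit vs DMSO baseline.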
# [18] = read-out: Matrix Metallopeptidase 1 (MMP1), MMP1 (gene 4312); experiment: BSK_BE3C_MMP1: BioMAP Diversity Plus: BE3C Assay for Matrix Metallopeptidase 1 (MMP1) Biomarker Activity (AID 2283024); settings: primary human bronchial epithelial cells; actives raise or lower the signal
# Summary of the method: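 Human bronchial epithelial cells (BE3C system) exposed to compound for 24 h; MMP1 then quantified by ELISA. Activity was fitted in both directions relative to DMSO.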
# [19] = read-out: Monocyte Chemoattractant Protein-1 (MCP1), CCL2 (gene 6347); experiment: BSK_3C_MCP1: BioMAP Diversity Plus: 3C Assay for Monocyte Chemoattractant Protein-1 (MCP1) Biomarker Activity (AID 2283017); settings: primary human endothelial cells (HUVEC); actives raise or lower the signal
# Summary of the method: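 HUVEC, 3C system; 24 h chemical exposure; MCP-1 by ELISA; bidirectional curve fit vs DMSO baseline.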
# [20] = read-out: Monokine induced gamma interferon (MIG), CXCL9 (gene 4283); experiment: BSK_3C_MIG: BioMAP Diversity Plus: 3C Assay for Monokine induced gamma interferon (MIG) Biomarker Activity (AID 2283021); settings: primary human endothelial cells (HUVEC); actives raise or lower the signal
# Summary of the method: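 Read-out is ELISA detection of MIG on human umbilical vein endothelial cells, taken 24 h after dosing. Gain or loss of signal was scored relative to DMSO controls using bidirectional curve fitting.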
# human Vitamin D Receptor (VDR), VDR (gene 7421), sequence (P11473 whole entry, looked up, the tested form may be a part): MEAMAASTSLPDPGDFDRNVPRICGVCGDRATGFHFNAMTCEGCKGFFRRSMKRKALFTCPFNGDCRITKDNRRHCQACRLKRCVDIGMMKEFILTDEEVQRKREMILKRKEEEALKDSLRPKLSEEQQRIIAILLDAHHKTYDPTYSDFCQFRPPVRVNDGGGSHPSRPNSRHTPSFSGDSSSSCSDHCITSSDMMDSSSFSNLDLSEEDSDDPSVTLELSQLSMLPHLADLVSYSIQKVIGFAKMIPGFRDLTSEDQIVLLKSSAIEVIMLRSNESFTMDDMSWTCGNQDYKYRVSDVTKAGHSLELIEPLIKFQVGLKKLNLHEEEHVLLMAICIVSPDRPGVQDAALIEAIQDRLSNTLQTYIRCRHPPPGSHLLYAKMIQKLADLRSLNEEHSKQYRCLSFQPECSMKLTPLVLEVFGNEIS
# human Retinoid X Receptor beta (RXRb), RXRB (gene 6257), sequence (P28702 whole entry, looked up, the tested form may be a part): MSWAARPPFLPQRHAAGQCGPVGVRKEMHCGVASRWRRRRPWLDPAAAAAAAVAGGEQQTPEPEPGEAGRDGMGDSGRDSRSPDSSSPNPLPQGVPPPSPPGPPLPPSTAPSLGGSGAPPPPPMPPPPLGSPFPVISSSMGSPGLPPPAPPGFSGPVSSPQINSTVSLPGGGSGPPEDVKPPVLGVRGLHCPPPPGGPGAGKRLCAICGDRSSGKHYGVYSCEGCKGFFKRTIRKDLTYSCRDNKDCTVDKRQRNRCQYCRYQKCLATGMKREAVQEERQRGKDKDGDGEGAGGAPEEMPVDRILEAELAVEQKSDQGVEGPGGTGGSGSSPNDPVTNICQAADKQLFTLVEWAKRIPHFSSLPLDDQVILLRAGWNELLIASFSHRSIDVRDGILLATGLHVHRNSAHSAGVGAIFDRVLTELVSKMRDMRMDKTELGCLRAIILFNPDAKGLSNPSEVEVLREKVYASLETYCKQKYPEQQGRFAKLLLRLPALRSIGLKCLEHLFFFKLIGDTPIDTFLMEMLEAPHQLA
# E-selectin (Homo sapiens), sequence (P16581 whole entry, looked up): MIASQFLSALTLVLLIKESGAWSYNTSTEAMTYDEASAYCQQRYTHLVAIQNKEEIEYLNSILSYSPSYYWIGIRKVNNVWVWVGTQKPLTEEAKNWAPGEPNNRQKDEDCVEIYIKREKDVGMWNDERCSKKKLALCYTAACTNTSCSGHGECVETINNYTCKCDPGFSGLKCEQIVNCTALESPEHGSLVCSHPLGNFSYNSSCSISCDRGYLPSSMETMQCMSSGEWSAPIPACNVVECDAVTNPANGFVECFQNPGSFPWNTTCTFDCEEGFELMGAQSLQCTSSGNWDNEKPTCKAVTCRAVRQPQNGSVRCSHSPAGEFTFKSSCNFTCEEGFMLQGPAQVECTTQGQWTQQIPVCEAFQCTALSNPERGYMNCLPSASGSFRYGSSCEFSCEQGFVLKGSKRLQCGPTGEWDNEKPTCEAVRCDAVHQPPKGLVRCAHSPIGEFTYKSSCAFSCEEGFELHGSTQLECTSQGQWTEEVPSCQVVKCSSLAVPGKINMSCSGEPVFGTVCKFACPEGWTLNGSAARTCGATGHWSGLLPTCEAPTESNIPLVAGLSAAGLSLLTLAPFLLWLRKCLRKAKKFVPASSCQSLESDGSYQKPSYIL
# human RAR-related Orphan Receptor gamma (RORg), RORC (gene 6097), sequence (P51449 whole entry, looked up, the tested form may be a part): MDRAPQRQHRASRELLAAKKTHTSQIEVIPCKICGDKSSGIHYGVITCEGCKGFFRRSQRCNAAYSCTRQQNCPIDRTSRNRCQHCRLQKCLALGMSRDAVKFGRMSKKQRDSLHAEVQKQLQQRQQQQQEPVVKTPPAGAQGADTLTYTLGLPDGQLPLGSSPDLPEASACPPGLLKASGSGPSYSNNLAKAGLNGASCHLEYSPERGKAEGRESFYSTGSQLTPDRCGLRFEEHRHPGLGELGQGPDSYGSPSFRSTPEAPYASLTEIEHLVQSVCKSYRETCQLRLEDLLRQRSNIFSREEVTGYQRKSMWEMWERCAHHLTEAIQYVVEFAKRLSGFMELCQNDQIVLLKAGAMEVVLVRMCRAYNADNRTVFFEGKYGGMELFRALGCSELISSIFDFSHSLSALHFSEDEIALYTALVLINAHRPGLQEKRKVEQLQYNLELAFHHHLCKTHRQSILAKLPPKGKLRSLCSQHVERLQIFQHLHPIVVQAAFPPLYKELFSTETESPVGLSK
# Retinoic acid receptor RXR-alpha (Homo sapiens), sequence (P19793 whole entry, looked up, the tested form may be a part): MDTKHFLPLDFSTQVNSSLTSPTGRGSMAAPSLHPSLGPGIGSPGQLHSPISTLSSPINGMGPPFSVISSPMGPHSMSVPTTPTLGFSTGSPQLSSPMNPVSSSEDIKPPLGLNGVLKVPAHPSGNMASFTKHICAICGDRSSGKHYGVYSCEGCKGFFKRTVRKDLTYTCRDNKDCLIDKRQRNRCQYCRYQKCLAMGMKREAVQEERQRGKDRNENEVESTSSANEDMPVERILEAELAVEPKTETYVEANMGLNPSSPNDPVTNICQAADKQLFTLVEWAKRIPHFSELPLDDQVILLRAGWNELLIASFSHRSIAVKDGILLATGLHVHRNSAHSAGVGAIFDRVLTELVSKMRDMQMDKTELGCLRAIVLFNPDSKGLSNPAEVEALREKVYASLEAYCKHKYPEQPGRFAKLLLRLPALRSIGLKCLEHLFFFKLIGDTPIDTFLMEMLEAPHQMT
# human Thyroid Receptor alpha (THRa1), THRA (gene 7067), sequence (P10827 whole entry, looked up, the tested form may be a part): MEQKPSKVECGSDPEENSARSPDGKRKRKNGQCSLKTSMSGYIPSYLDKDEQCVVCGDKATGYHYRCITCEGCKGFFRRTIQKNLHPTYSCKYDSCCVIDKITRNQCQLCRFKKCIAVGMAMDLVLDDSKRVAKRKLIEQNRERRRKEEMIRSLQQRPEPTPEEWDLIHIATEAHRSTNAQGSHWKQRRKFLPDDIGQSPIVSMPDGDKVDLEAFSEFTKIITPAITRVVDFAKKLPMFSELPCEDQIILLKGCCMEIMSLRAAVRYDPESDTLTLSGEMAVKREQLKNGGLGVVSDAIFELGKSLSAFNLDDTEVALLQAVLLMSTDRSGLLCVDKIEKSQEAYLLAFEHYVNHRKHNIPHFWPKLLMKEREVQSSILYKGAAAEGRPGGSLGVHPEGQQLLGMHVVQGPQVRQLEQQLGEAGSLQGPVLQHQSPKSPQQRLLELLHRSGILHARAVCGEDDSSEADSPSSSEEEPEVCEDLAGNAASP
compound,measurement,setting,value
CCCCCCCC/C=C\CCCCCCCC(=O)OC[C@@H](O)[C@H]1OC[C@H](O)[C@H]1O,outcome,[1],inactive
same,outcome,[2],inactive
same,outcome,[3],inactive
same,outcome,[4],inactive
same,outcome,[5],inactive
same,outcome,[6],inactive
same,outcome,[7],inactive
same,outcome,[8],inactive
same,outcome,[9],inactive
same,outcome,[10],inactive
same,outcome,[11],inactive
same,outcome,[12],inactive
same,outcome,[13],inactive
same,outcome,[14],inactive
same,outcome,[15],inactive
same,outcome,[16],inactive
same,outcome,[17],inactive
O=C(O)[C@H](O)[C@@H](O)C(=O)O,outcome,[1],inactive
same,outcome,[2],inactive
same,outcome,[3],inactive
same,outcome,[4],inactive
same,outcome,[5],inactive
same,outcome,[6],inactive
same,outcome,[7],inactive
same,outcome,[8],inactive
same,outcome,[9],inactive
same,outcome,[11],inactive
same,outcome,[18],inactive
same,outcome,[12],inactive
same,outcome,[13],inactive
same,outcome,[14],inactive
same,outcome,[15],inactive
same,outcome,[16],inactive
same,outcome,[17],inactive
CCCCCCCCCC,outcome,[1],inactive
same,outcome,[2],inactive
same,outcome,[3],inactive
same,outcome,[5],inactive
same,outcome,[6],inactive
same,outcome,[19],inactive
same,outcome,[7],inactive
same,outcome,[8],inactive
same,outcome,[9],inactive
same,outcome,[20],inactive
same,outcome,[10],inactive
same,outcome,[11],inactive
same,outcome,[18],inactive
same,outcome,[12],inactive
same,outcome,[13],inactive
same,outcome,[14],inactive
same,outcome,[15],inactive
same,outcome,[16],inactive
same,outcome,[17],inactive
NCC(F)(F)C(F)(F)C(F)(F)C(F)(F)F,outcome,[1],inactive
same,outcome,[2],inactive
same,outcome,[3],inactive
same,outcome,[4],inactive
same,outcome,[5],inactive
same,outcome,[6],inactive
same,outcome,[19],inactive
same,outcome,[7],inactive
same,outcome,[8],inactive
same,outcome,[9],inactive
same,outcome,[20],inactive
same,outcome,[10],inactive
same,outcome,[11],inactive
same,outcome,[18],inactive
same,outcome,[13],inactive
same,outcome,[14],inactive
same,outcome,[15],inactive
same,AC50,[16],5.95 µM (active)
same,outcome,[16],inactive
same,outcome,[17],inactive
FC(F)(F)COC(OCC(F)(F)F)OCC(F)(F)F,outcome,[1],inactive
same,outcome,[2],inactive
same,outcome,[3],inactive
same,outcome,[5],inactive
same,outcome,[6],inactive
same,outcome,[19],inactive
same,outcome,[7],inactive
same,outcome,[8],inactive
same,outcome,[9],inactive
same,outcome,[10],inactive
same,outcome,[11],inactive
same,outcome,[13],inactive
same,outcome,[14],inactive
same,outcome,[15],inactive
same,outcome,[16],inactive
same,outcome,[17],inactive
Cc1ncc([C@@H](CCCCCCc2ccc3c(n2)NCCC3)CC(=O)O)cn1,outcome,[1],inactive
same,outcome,[2],inactive
same,outcome,[3],inactive
same,outcome,[4],inactive
same,outcome,[5],inactive
same,outcome,[6],inactive
same,outcome,[7],inactive
same,outcome,[8],inactive
same,AC50,[9],1.02 µM (active)
same,outcome,[10],inactive
same,outcome,[11],inactive
same,outcome,[12],inactive
same,outcome,[13],inactive
same,outcome,[14],inactive
same,outcome,[15],inactive
same,outcome,[16],inactive
same,AC50,[17],3.97 µM (active)
O=C(N[C@H](CO)[C@H](O)c1ccc([N+](=O)[O-])cc1)C(Cl)Cl,outcome,[1],inactive
same,outcome,[2],inactive
same,outcome,[3],inactive
same,outcome,[4],inactive
FC(F)(F)C(F)(F)C(F)(F)C(F)(F)C(F)(F)C(F)(F)I,outcome,[1],inactive
same,outcome,[2],inactive
same,AC50,[3],91.3 µM (active)
same,outcome,[3],inactive
same,outcome,[5],inactive
same,outcome,[6],inactive
same,outcome,[7],inactive
same,outcome,[8],inactive
same,outcome,[9],inactive
same,outcome,[10],inactive
same,outcome,[11],inactive
same,outcome,[18],inactive
same,outcome,[13],inactive
same,outcome,[14],inactive
same,outcome,[15],inactive
same,outcome,[16],inactive
same,outcome,[17],inactive
